TDP1 block: qHTS Assay for Inhibitors of Tyrosyl-DNA Phosphodiesterase (TDP1); Tyrosyl-DNA phosphodiesterase 1 (Homo sapiens), Q9NUW8; recombinant TDP1, AlphaScreen DNA substrate cleavage; Potency, µM (highest dose often 130 µM), for the others: at the top dose activity change, negative = inhibition, actives largely listed as inhibitors; 350,000 tested, 0.28% active; AID 485290, 2010; also: nearly all actives have a fitted effect of over 40% in size
Target sequence (Q9NUW8 whole entry, looked up): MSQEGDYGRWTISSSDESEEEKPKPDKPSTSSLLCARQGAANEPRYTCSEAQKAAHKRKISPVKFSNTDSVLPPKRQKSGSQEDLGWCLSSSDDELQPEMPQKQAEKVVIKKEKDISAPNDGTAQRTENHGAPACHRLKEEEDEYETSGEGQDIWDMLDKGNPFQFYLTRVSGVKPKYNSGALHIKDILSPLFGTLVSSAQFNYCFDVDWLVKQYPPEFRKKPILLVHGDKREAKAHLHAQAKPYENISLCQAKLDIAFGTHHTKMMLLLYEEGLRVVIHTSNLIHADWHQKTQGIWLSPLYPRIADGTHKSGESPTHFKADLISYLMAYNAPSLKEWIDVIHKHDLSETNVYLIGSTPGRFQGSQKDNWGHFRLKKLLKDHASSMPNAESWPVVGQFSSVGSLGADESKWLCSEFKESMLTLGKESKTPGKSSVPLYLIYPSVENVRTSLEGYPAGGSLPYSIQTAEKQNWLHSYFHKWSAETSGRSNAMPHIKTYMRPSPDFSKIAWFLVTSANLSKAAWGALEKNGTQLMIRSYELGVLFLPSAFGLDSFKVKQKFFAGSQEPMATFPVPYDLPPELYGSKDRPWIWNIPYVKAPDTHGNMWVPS
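Steps: enzyme plus compound, 15 min RT; add biotin/phosphotyrosine-FITC oligonucleotide (15 nM final), react 5 min; add donor/acceptor beads (10 ug/ml final), 10 min; read AlphaScreen. Tdp1 at 1 nM final.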
Gal4-VP16 FLuc: VP16 counterscreen qHTS for inhibitors of ROR gamma transcriptional activity; Drosophila S2 Gal4-VP16 UAS-luciferase, luminescence, 20 h; Potency, µM (top dose mostly 53.6 µM), inactives show top-dose activity, negative = inhibition, most hits filed as inhibitors; 310,000 tested, 3.5% active; AID 2546, 2010;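 also: Gal4-VP16 expression switched on by copper sulfate through the metallothionein promoter; nearly all actives have a fitted effect of over 50% in size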
TDP1 cell CPT: qHTS for Inhibitors of human tyrosyl-DNA phosphodiesterase 1 (TDP1): qHTS in cells in presence of CPT. 420,000 tested, 12% active. chicken DT40 Tdp1-/-;hTDP1 cells + 20 nM CPT, ATP luminescence, 48 h. AID 686979, 2013. Potency, µM (highest dose often 46.2 µM), without a hit: top-dose activity change, negative = growth inhibition, most hits filed as inhibitors; also: nearly all actives have a fitted effect of over 55% in size
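Cell growth measured by CellTiter-Glo luminescence after a minimum 48 h, 37 C compound exposure with 20 nM CPT in Tdp1-knockout DT40 cells stably expressing hTDP1, seeded 400/well; qHTS titration format.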
TDP1 cell noCPT: qHTS for Inhibitors of human tyrosyl-DNA phosphodiesterase 1 (TDP1): qHTS in cells in absence of CPT | 420,000 tested, 15% active | Potency, µM (titrated, usually from 46.2 µM), inactives show at the top dose activity change, negative = growth inhibition, hits mostly inhibitors | DT40 Tdp1-/- hTDP1 cells, no CPT, ATP luminescence, 48 h; also: nearly all actives have a fitted effect of over 55% in size
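Cells were dispensed at 400 per well, compounds added by pin tool, plates incubated ≥48 hr at 37 °C, then CellTiter-Glo added for 30 min at room temperature before luminescence reading. Line: DT40 Tdp1-/- complemented with hTDP1; camptothecin omitted.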
RORg inh: qHTS for inhibitors of ROR gamma transcriptional activity; Drosophila S2 Gal4-RORgamma UAS-luciferase reporter, 20 h; 310,000 tested, 5.4% active; Potency, µM (top dose mostly 53.6 µM), for inactives: top-dose activity change, negative = inhibition, hits mostly inhibitors; Nuclear receptor ROR-gamma (Mus musculus), P51450; also: nearly all actives have a fitted effect of over 60% in size
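In this cell-based reporter format, copper sulfate (700 uM final) drives Gal4–ROR gamma fusion expression from a metallothionein promoter in Drosophila Schneider cells; compounds preincubated 1 hr, reporter read after 20 hr at ambient temperature.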
Active calls of the source: *; [ ] = dose if it differs, or a comment. In the library only some 19% were active in any assay of this set; here they are far more common. Calls follow the shape of the dose curve; as a rule, active = well fitted curve in the direction sought with a large enough effect; inconclusive = small, poorly fitted or top-dose-only effect, or another doubt; inactive = no such curve, though single readings can be large; an effect the other way counts as inactive or inconclusive. % is scaled to controls: 0 for no effect and ±100 for the full control effect; potency is read from the fitted curve at half-maximal effect.

Screening C=C(C)COc1ccc2c(C)c(CC(=O)N3C[C@H]4C[C@@H](C3)c3cccc(=O)n3C4)c(=O)oc2c1C returned Gal4-VP16 FLuc -23%, TDP1 cell CPT 15µM*, TDP1 cell noCPT 18µM* and RORg inh 18%.
`O=C1NCCN1CCN1C(=O)c2ccccc2NC1c1ccccc1` (stereo not drawn) gave Gal4-VP16 FLuc 5%, TDP1 cell CPT 2%, TDP1 cell noCPT 12% and RORg inh 1%.
Screening COc1cc(Cl)ccc1OC1(C)CCN(Cc2ccc(-c3ccccn3)cc2)C1 (stereo not drawn) returned TDP1 cell CPT inconclusive and TDP1 cell noCPT 15µM*.
`O=C(c1ccccc1)c1ccc(OC(=O)C2CCCCC2)cc1` gave TDP1 block -11%, Gal4-VP16 FLuc -7%, TDP1 cell CPT 0%, TDP1 cell noCPT 3% and RORg inh 17%.
`CN(CC(=O)Nc1ccccc1Cl)C(=O)Cn1cnc2ccccc2c1=O` gave TDP1 block -8%, TDP1 cell CPT inconclusive and TDP1 cell noCPT -6%.
Screening NC(=S)NN=Cc1nccc2c(C(F)(F)F)cccc12 returned TDP1 cell CPT 0.52µM* and TDP1 cell noCPT 0.73µM*.
`COc1ccccc1CNC(=O)c1cnn2c(C)c(Cc3ccc(F)cc3)c(C)nc12` gave TDP1 block 3%, TDP1 cell CPT 5.8µM* and TDP1 cell noCPT 6.5µM*.
Screening Nc1cccc(-c2cccc3nncn23)c1 returned TDP1 cell CPT -26% and TDP1 cell noCPT -7%.
Screening COc1cccc(-n2cc(CN(C)Cc3nc(Cc4cccc(F)c4)no3)cn2)c1 returned TDP1 block 5%, Gal4-VP16 FLuc 3%, TDP1 cell CPT inconclusive, TDP1 cell noCPT -29% and RORg inh 0%.
O=C(NCCCN1CCN(c2ccccc2)CC1)c1ccc2nc(Cc3ccccc3)oc2c1 was read as TDP1 block 5%, TDP1 cell CPT 12µM* and TDP1 cell noCPT 8.2µM*.
Screening CCN1CCN(c2nc(N)c([N+](=O)[O-])c(Nc3ccc(C)c(C)c3)n2)CC1 returned TDP1 block 3%, Gal4-VP16 FLuc -10%, TDP1 cell CPT inconclusive, TDP1 cell noCPT 16µM* and RORg inh -19%.
Screening CCOC(=O)c1c2c(n3ccccc13)C(=O)c1ccccc1C2=O returned TDP1 cell CPT 10µM* and TDP1 cell noCPT 10µM*.
Screening Cc1ccc(C)c(Nc2nc3nonc3nc2Nc2cccc(C)c2C)c1 returned TDP1 block 5%, TDP1 cell CPT 3.7µM* and TDP1 cell noCPT 2.9µM*.
Screening CS(=O)(=O)c1ccc(C(=O)N(Cc2ccccc2)c2ccccc2)cc1 returned TDP1 block 1%, Gal4-VP16 FLuc 1%, TDP1 cell CPT inconclusive, TDP1 cell noCPT inconclusive and RORg inh 1%.
For Cc1ccc(-c2nc(CS(=O)CC(=O)NCc3ccc4c(c3)OCO4)c(C)o2)cc1 (stereo not drawn) the results were Gal4-VP16 FLuc -5%, TDP1 cell CPT inconclusive, TDP1 cell noCPT 16µM* and RORg inh inconclusive.
Screening Cc1ccc2c(c1)OC(=O)CC2c1ccccc1 (stereo not drawn) returned TDP1 block -4%, Gal4-VP16 FLuc -16%, TDP1 cell CPT 9%, TDP1 cell noCPT 2% and RORg inh -27%.
For Nc1scc2c(C(=O)N/N=C/c3ccc(Cl)cc3)nn(-c3ccccc3)c(=O)c12 the results were Gal4-VP16 FLuc -9%, TDP1 cell CPT 8.2µM*, TDP1 cell noCPT 7.3µM* and RORg inh 4%.
C[C@H](CO)N1C[C@H](C)[C@@H](CN(C)C(=O)Nc2ccccc2)Oc2c(NS(=O)(=O)c3ccccc3)cccc2C1=O was read as TDP1 block 2%, TDP1 cell CPT -1% and TDP1 cell noCPT -6%.
`CCCN(CC(=O)Nc1ccccc1C)C(=O)c1ccc(-c2ccccc2)cc1` gave TDP1 block 5%, Gal4-VP16 FLuc -8%, TDP1 cell CPT -27%, TDP1 cell noCPT inconclusive and RORg inh -8%.
`COCCn1c(=S)[nH]c2ccc(N(C)C)cc2c1=O` gave TDP1 block 5%, Gal4-VP16 FLuc inconclusive, TDP1 cell CPT -3%, TDP1 cell noCPT -5% and RORg inh 16µM*.
Screening Cc1cccc(C)c1NC(=O)Cn1cc(C(=O)c2ccco2)c2ccccc21 returned TDP1 block -1%, TDP1 cell CPT inconclusive and TDP1 cell noCPT inconclusive.
Screening CC(Oc1ccc(F)cc1)C(=O)Nc1nc(-c2ccc(F)cc2)ns1 (stereo not drawn) returned TDP1 block 5%, TDP1 cell CPT inconclusive and TDP1 cell noCPT 13µM*.
Screening CCN(C(=O)CSc1nnc(C(C)N(C)C)n1-c1ccc(F)cc1)C1CCS(=O)(=O)C1 (stereo not drawn) returned TDP1 block 1%, TDP1 cell CPT -8% and TDP1 cell noCPT 9%.
`C=Cc1ccc(Cn2c(C(=O)O)c(CNCCc3ccco3)c3ccc(C)cc32)cc1` gave TDP1 block 6%, TDP1 cell CPT inconclusive and TDP1 cell noCPT inconclusive.
`CCN(c1ccccc1)S(=O)(=O)c1ccc(NC(=O)c2nc(SC(C)C)ncc2Cl)cc1` gave TDP1 block -5%, TDP1 cell CPT 21µM* and TDP1 cell noCPT 18µM*.
Screening CCc1c(C)sc2c1CCN(Cc1ccccc1)C2c1ccccc1 (stereo not drawn) returned TDP1 block -1%, TDP1 cell CPT 7.3µM* and TDP1 cell noCPT 2.9µM*.
Cc1ccc2nc(SC(C)C(=O)NC3CCCc4ccccc43)[nH]c2c1 (stereo not drawn) was read as TDP1 block 2%, Gal4-VP16 FLuc inconclusive, TDP1 cell CPT inconclusive, TDP1 cell noCPT inconclusive and RORg inh -29%.
Screening C[n+]1ccc(/C=C/c2cccs2)cc1 returned TDP1 block 5%, Gal4-VP16 FLuc -14%, TDP1 cell CPT -19%, TDP1 cell noCPT -14% and RORg inh 34%.
`CCNc1nc(SCCOc2ccc(Br)cc2)nc(N(C)C)n1` gave Gal4-VP16 FLuc inconclusive, TDP1 cell CPT inconclusive, TDP1 cell noCPT 15µM* and RORg inh -73%.
For Cc1ccc2[nH]c(C(=O)O)c(NC(=O)CN3CCN(c4cccc(C)c4C)CC3)c2c1 the results were TDP1 block 1%, Gal4-VP16 FLuc 0%, TDP1 cell CPT inconclusive, TDP1 cell noCPT 23µM* and RORg inh inconclusive.

Screening data: PubChem, National Center for Advancing Translational Sciences (NCATS)
